Assay outcomes (PubChem)
MsrA act = bovine MsrA enzyme activators, primary screen, biochemical, absorbance, HTS | AID 602163, 2012 | Methionine sulfoxide reductase A (Bos taurus) | 0.3% of 360,000 active | activation, % at 10.6 µM | purified bovine MsrA, absorbance read-out; in the data active means activation above about 7.5%
ZTA counter = blocks Epstein-Barr virus ZTA, an EBNA-1 counter-screen. P03206. ZTA-DNA binding, fluorescence polarization. inhibition, % at 11 µM. 0.15% of 320,000 active. AID 2234; in the data active means inhibition above about 33%
MsrA inh = bovine MsrA enzyme inhibitors, primary screen, biochemical, absorbance, HTS. AID 651718, 2012. 0.75% of 360,000 active. inhibition, % at 15.5 µM. purified bovine MsrA, absorbance read-out
EBNA-1 inhibitor = EBNA-1 DNA-binding inhibitors, primary screen, biochemical, fluorescence polarization | AID 1950, 2009 | inhibition, % at 14.8 µM | 0.34% of 300,000 active; in the data active means inhibition above about 28%
PP1 inh = PP1-alpha phosphatase inhibitors, primary screen, counter-screen for PP5 inhibitor project, biochemical, fluorescence, OMFP substrate, single point. purified PP1alpha. inhibition, % at 6.7 µM. 0.9% of 320,000 active. AID 2235, 2010;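 active means inhibition above the mean inhibition of all tested compounds plus 3 SD, computed separately for each screening campaign, cut at about 15% in these data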
Target sequence (P62136 whole entry, looked up): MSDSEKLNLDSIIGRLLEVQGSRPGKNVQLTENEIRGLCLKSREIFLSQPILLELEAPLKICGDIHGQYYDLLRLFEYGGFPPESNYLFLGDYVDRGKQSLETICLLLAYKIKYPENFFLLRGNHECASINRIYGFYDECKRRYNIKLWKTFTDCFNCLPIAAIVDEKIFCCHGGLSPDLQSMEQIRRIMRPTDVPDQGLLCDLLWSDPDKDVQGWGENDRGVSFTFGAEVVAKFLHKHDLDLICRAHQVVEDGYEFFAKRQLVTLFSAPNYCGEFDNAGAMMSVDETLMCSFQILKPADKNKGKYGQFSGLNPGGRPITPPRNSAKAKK
PP5 primary = PP5 phosphatase inhibitors, primary screen, biochemical, fluorescence | purified PP5c, OMFP substrate fluorescence | inhibition, % at 6.7 µM | AID 1987, 2009 | 0.18% of 320,000 active | Serine/threonine-protein phosphatase 5 (Homo sapiens), P53041;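 active means inhibition above the campaign's mean inhibition across all tested compounds plus 3 SD, cut at about 9.5% in these data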
MsrA conf = bovine MsrA inhibitors, retest, confirmation, biochemical, absorbance, HTS. shares compounds with MsrA inh. purified bovine MsrA, absorbance read-out. inhibition, % at 15.5 µM. 41% of 2,300 active;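 further: coupled to thioredoxin reductase with NADPH and selenocystamine and DMSO as substrate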
Large screens that a line does not name were inactive (follow-up assays come after a bar, where shown). Only some compounds are listed: those with a hit (about 2.3% of all), similar ones and a draw of the others. Unless noted, no stated cut-off is given here; in the data, active means inhibition above about 4.5%; inactive means the rest.

CC(=O)Nc1ccc(N=C(C2=C(O)c3ccccc3C2=O)c2ccccc2)cc1	MsrA inh 4.7 | MsrA conf inactive
COc1ccc(/C=C(\C)C(=O)c2c(C)cc(C)[nH]c2=O)cc1	none
COc1ccc(NC(=O)CCN2C(=O)C3CC=C(Cl)CC3C2=O)cc1 (configuration not stated)	none
CCc1cccc(C)c1NC(=O)c1cc(=O)[nH]c2ccc(S(=O)(=O)N3CCOCC3)cc12	MsrA inh 16.9 (no result: EBNA-1 inhibitor) | MsrA conf 28.4
CCN1C(=O)C(O)(CC(=O)/C=C/C=C/c2ccccc2)c2ccccc21 (configuration not stated)	MsrA inh 5.8 | MsrA conf inactive
Cc1ccc(/C=C/C(=O)Nc2cccc(S(=O)(=O)N3CCOCC3)c2)o1	MsrA inh 5.0 | MsrA conf 4.9
O=C1c2cccc3cc([N+](=O)[O-])cc(c23)C(=O)N1/N=C/c1ccc(O)cc1O	MsrA inh 4.7 | MsrA conf inactive
COCCn1c(SCC(=O)c2c(N)n(C3CC3)c(=O)[nH]c2=O)nnc1-c1ccc(Cl)cc1	MsrA inh 6.0 (no result: EBNA-1 inhibitor) | MsrA conf inactive
CCCCc1nc(SCC(=O)N2CCCC2)c2c(=O)n(C)c(=O)n(C)c2n1	MsrA inh 7.5 | MsrA conf 6.9
COc1ccc(C=NNc2nc3c([nH]2)c(=O)n(C)c(=O)n3C)cc1	MsrA inh 5.5 (no result: ZTA counter, EBNA-1 inhibitor, PP1 inh, PP5 primary) | MsrA conf inactive
CC(=O)Nc1ccc(/C=N/Nc2nc3ccccc3[nH]2)cc1	MsrA inh 8.2 | MsrA conf 5.9
Cc1cc(OCC(=O)OCC(=O)Nc2ccc(Cl)cn2)ccc1Cl	none (no result: EBNA-1 inhibitor)
COc1cc(/C=N/Nc2nc(=O)[nH]nc2C)ccc1O	MsrA inh 4.7 | MsrA conf 5.4
S=c1[nH]c2ccccc2n2c(=S)[nH]nc12	none
Cn1c(/C=C/c2ccc(Br)cc2)c([N+](=O)[O-])c(=O)n(C)c1=O	none
O=C(N/N=C/c1ccc([N+](=O)[O-])cc1)c1ccc(NS(=O)(=O)c2cccs2)cc1	MsrA inh 5.4 (no result: EBNA-1 inhibitor) | MsrA conf 6.3
Cc1ccc(C2CC2c2n[nH]c(=S)n2-c2ccc(C)cc2)cc1 (configuration not stated)	none
COc1ccc(NC(=O)/C(=C/c2ccc3c(c2)OCO3)NC(C)=O)cc1	MsrA inh 5.0 | MsrA conf inactive
COc1ccc2c(c1OC)C(=O)OC2CC(=O)c1ccc(O)cc1 (configuration not stated)	none
Cc1cc(C)c2[nH]c3nc(SCC(=O)O)nnc3c2c1	none
O=C(N/N=C/c1ccc(N2CCOCC2)s1)c1ccc(NS(=O)(=O)c2cccs2)cc1	MsrA inh 4.7 | MsrA conf inactive
O=C(Nc1cccnc1)c1ccc(Cl)c(S(=O)(=O)N2CCCCC2)c1	none
COC(=O)/C(=C1/Oc2ccc(C)cc2S1)C(F)(F)F	MsrA inh 9.6 | MsrA conf 10.7
C=C(C)CNC(=S)N/N=C/c1ccc(N2CCOCC2)cc1	MsrA inh 6.1 | MsrA conf 5.1
CCOC(=O)/C(C#N)=C/Nc1ccccc1NS(=O)(=O)c1cccc(C(C)=O)c1	MsrA inh 6.0 | MsrA conf inactive
NS(=O)(=O)c1ccc(NC(=S)NNC(=O)c2ccc(Br)o2)cc1	MsrA inh 4.9 | MsrA conf inactive
O=C(Nc1nc(-c2ccc(Cl)s2)cs1)c1ccco1	none
Cn1c(SCC(=O)Nc2cccc(S(=O)(=O)NC3=NCCCCC3)c2)nnc1-c1ccncc1	none
O=C(O)C1(c2ccccc2)CCN(S(=O)(=O)c2ccc(Cl)cc2)CC1	none
COc1cc(/C=N/NC(=S)NCCN2CCOCC2)ccc1O	MsrA inh 7.4 | MsrA conf 5.2
Cc1ccc(/C=C(\CCC(=O)O)c2nc3ccccc3s2)cc1[N+](=O)[O-]	none
COC(=O)/C(=C1/Oc2cc3c(cc2S1)OCO3)C(F)(F)F	MsrA inh 6.6 | MsrA conf 7.0
O=C(NCc1ccccc1)/C(=C\c1ccc(O)cc1)NC(=O)c1ccco1	MsrA inh 4.8 | MsrA conf inactive
